Compound activity from PubChem.
Rab9 prom act: activators of Rab9 promoter. Huh7 Rab9 promoter-luciferase reporter, luminescence, 24 h. Potency, µM (titrated, usually from 9.22 µM), for the others: top-dose activation, negative = inhibition, actives largely listed as activators. actives 2.8% (n = 320,000); also: % of control where 0% means no effect; nearly all actives have a fitted effect of over 60% in size
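Huh7 cells stably carrying a Rab9 promoter-luciferase reporter, 1500 cells per well in OP-MEM I with 10% FBS, treated with compound 24 hours at 37C. Luciferase activity read by luminescence after 10 minutes with Amplite reagent.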
Luc counter: blocks Kinase-Glo luciferase, a counter-screen artifact; Q27757; Kinase-Glo luciferase, ATP luminescence, 8 min; Potency, µM (doses to about 38.3 µM), for inactives: at the top dose activity change, negative = inhibition, actives largely listed as inhibitors; actives 0.28% (n = 200,000); AID 1379; also: % is scaled to controls: 0 for no effect and ±100 for the full control effect; nearly all actives have a fitted effect of over 60% in size
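Light output from Kinase-Glo luciferase with luciferin and 10 uM ATP in 50 mM imidazole pH 7.2, KCl, MgCl2, Tween 20, BSA; compound pin-delivered, 8-min ambient incubation, then luminescence read.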
SMN2 splice up: enhancers of SMN2 splice variant expression; HEK293 SMN2-luciferase splicing reporter, luminescence, 30-36 h; actives 2.8% (n = 210,000); Potency, µM (titrated, usually from 46.1 µM), for the others: at the top dose activity change, positive = activation, most hits filed as activators; also: % of control where 0% means no effect; nearly all actives have a fitted effect of over 55% in size
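qHTS luciferase splicing reporter: luminescence rises when SMN2 exon 7 is included in transfected HEK293 cells. Compound exposure lasted 30-36 h at 37C, with 4.5 mM final sodium butyrate as control, followed by a ONE-Glo read.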
FLuc counter: counter-screen for miR-21 project: firefly luciferase inhibitors or activators | Potency, µM (highest dose often 57.5 µM), without a hit: at the top dose activity change, negative = inhibition, usual class: inhibitors | P08659 | purified FLuc, Km substrates, luminescence inhibition | actives 6.9% (n = 360,000);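 also: plate controls were vehicle for no effect and reference inhibitor for full effect; nearly all actives have a fitted effect of over 55% in size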
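Purified P. pyralis luciferase (10nM final) with 10uM D-luciferin and 10uM ATP (Km levels) in 50mM Tris acetate pH 7.5, 10mM Mg acetate, 0.01% Tween-20, 0.05% BSA; qHTS 6-point titration, ~60 µM downward; luminescence read.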
ELG1 genotox: genotoxicity induction in ELG1-luciferase HEK293T cells | HEK293T ELG1-luciferase reporter, luminescence, 16 h | Potency, µM (highest dose often 46 µM), for the others: at the highest dose activity change, positive = activation, usual class: activators | actives 1.3% (n = 330,000) | AID 504466; also: % of control where 0% means no effect; nearly all actives have a fitted effect of over 60% in size
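Reporter readout depends on ELG1 protein level, which increases with genetic stress. After 16 hr compound exposure at 37 °C, luciferase activity was quantified using ONE-Glo.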
NPC1 prom act: NPC1 promoter activation | Huh7 NPC1 promoter luciferase reporter, 24 h | Potency, µM (top dose mostly 9.22 µM), without a hit: at the top dose activation, usual class: activators | actives 2.4% (n = 320,000) | AID 485313; also: % of control where 0% means no effect; nearly all actives have a fitted effect of over 60% in size
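Huh7 reporter cells (NPC1 promoter driving luciferase) are dosed with compound for 24 h at 37 °C, 5% CO2; luciferase detection reagent is then added and luminescence measured after 10 min at ambient temperature.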
Active calls of the source: *; ? = inconclusive; . = no result given. Rows were chosen to be rich in hits. Some 7.3% of all compounds tested hit in one or more screens of this group. Calls follow the shape of the dose curve; as a rule, active = well fitted curve in the direction sought with a large enough effect; inconclusive = small, poorly fitted or top-dose-only effect, or another doubt; inactive = no such curve, though single readings can be large; an effect the other way counts as inactive or inconclusive. Potency is read from the fitted curve at half-maximal effect.

SMILES | Rab9 prom act | Luc counter | SMN2 splice up | FLuc counter | ELG1 genotox | NPC1 prom act
CCN(CC)S(=O)(=O)c1cc(NC(=O)c2ccc(Br)s2)ccc1C | 1% | 3% | -12% | 12µM* | 5% | 20%
COc1ccccc1NC(=O)CSc1nnc(NC(=O)NC2CCCCC2)s1 | . | . | . | 2.4µM* | . | .
COc1ccccc1CNC(=O)COC(=O)c1ccc(S(=O)(=O)N2CCCCC2)cc1 | . | . | . | . | 3% | .
COc1ccc(OC)c(NC(=O)CCc2c(C)nc3c(-c4ccccc4)c(C)nn3c2C)c1 | . | . | -19% | -2% | . | .
COc1ccc(NC(=O)N(C)C[C@H]2Oc3c(NS(=O)(=O)c4ccc(F)cc4)cccc3C(=O)N([C@H](C)CO)C[C@@H]2C)cc1 | . | . | . | . | 3% | .
O=C(Nc1ccc(Br)cc1)NC1CCCCCCC1 | 4µM* | . | . | 6.7µM* | ? | 2.2µM*
COc1cc(NC(=O)c2ccccc2-n2cnnn2)cc(OC)c1 | -3% | . | . | -2% | 0% | -2%
Cc1[nH]n(-c2ccc([N+](=O)[O-])cc2)c(=O)c1C=NCCN1CCN(C(=O)C(C)C)CC1 | -2% | 10µM* | -36% | -3% | -4% | -3%
CN1CCN(c2ccc(C(=O)c3ccc(F)cc3)cc2)CC1 | 3.2µM* | -4% | ? | 11µM* | 13µM* | ?
COc1ccc(CCN(/C=C2\Sc3ccccc3C2=O)C(C)=O)cc1OC | -3% | . | . | 27µM* | 0% | -5%
O=C1/C(=C\c2ccc3c(c2)OCO3)CCC/C1=C/c1ccc2c(c1)OCO2 | 0% | -4% | -11% | ? | 1% | -3%
CCOC(=O)c1[nH]c(C)c(C(=O)Nc2ccc(F)cc2)c1C | -5% | -1% | 6% | 3% | 21% | 1%
Cc1ccc2cc(CN(Cc3ccco3)S(=O)(=O)c3c(C)ccc4nsnc34)c(=O)[nH]c2c1 | -2% | 16% | 35µM* | -13% | -14% | 1%
Cc1ccc(S/C=C\C(=O)c2ccccc2)cc1 | 11% | -22% | -3% | 0.13µM* | 18µM* | 10%
N/C(=N\OC(=O)c1ccccc1Br)c1ccc([N+](=O)[O-])cc1 | 3.5µM* | . | . | 5.4µM* | ? | 4µM*
CN(C)C=NC(=O)c1cc(C(=O)c2ccc(C(C)(C)C)cc2)c[nH]1 | 1.1µM* | 7% | 3.2µM* | 9.5µM* | 2.9µM* | 1.1µM*
COc1cc(OC)cc(-c2nc(-c3cccc(C)c3)no2)c1 | . | . | 0% | ? | . | .
CCOC(=O)c1sc(NC(=O)C(OC(C)=O)c2ccccc2)nc1C (stereo not given) | 5% | -2% | 35µM* | 0% | 10% | -3%
COc1cccc(NC(=O)CSCC(=O)O)c1 | -2% | 17% | 0% | 1% | 0% | -2%
NC(=O)[C@H]1CC2(CC(c3cccc(NC(=O)COc4ccc(Cl)cc4)c3)=NO2)CN1C(=O)Cc1ccc([N+](=O)[O-])cc1 (stereo not given in full) | -34% | . | . | 9.5µM* | -14% | -35%
Cc1cc(N2CCOCC2)nc2ccc(NC(=O)CCC(=O)N3CCN(c4ccc(F)cc4)CC3)cc12 | ? | . | . | 19µM* | -2% | 25%
O=C(NCc1ccccc1)c1ccc(=O)oc1 | 3% | . | . | 1% | 1% | 1%
CC(C)Nc1nc(-c2cccnc2)nc(-c2ccc(Cl)cc2)c1C#N | -8% | . | . | 0% | 5% | -10%
COc1nc(N/N=C/c2ccc(-c3cccc([N+](=O)[O-])c3)o2)nc(N2CCOCC2)n1 | -2% | 1% | -20% | -5% | 2% | 0%
CCCn1c(/N=C/c2c[nH]c3ccccc23)nc2ccccc21 | 0% | 0% | -17% | 2.7µM* | -1% | 3%
O=C(c1cc([N+](=O)[O-])ccc1Cl)N1CCN(c2ccccn2)CC1 | 18% | 5% | 0% | -4% | 2% | 1%
Cc1ccc(C(=O)Nc2ccc(NC(=O)c3cccs3)cc2)cc1C | . | . | -4% | -7% | . | .
